Holding throughout (assay): NCI-60 one-dose screen, 48 h (100 = growth as untreated, 0 = no growth, -100 = all killed)
What all share (details): 10 µM unless noted

Experiment [1] has as its system HCT-15 colon.
For experiment [2], the system named is HT29 colon.
The test system of experiment [3] is SNB-75 CNS.
Experiment [4] concerns SNB-19 CNS.
The test system of experiment [5] is U251 CNS.
Experiment [6] deals with PC-3 prostate.
Experiment [7] has as its system SK-MEL-5 melanoma.
The test system of experiment [8] is UACC-62 melanoma.
Experiment [9] deals with LOX IMVI melanoma.
The test system of experiment [10] is SK-MEL-28 melanoma.

Several values for one entry are separate records, joined by “and”; a condition that tells them apart may be missing. Equal entries are not always repeated. Compounds without any hit were thinned out: in the full panel of roughly 83,000, 20% have a hit.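 Assay: single dose, 48 h. Readout: percent growth (0 = no net growth; negative = cell death). Active: <10.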 Activity calls are given as the source filed them.

On to `COc1ccc(N=Nc2c(N)nn3c(N)c(C#N)c(-c4ccccc4)nc23)cc1`, for which the growth in experiment [1] was 70.8% (inactive); in [2], 60.9% (inactive); in experiment [3], -15.8% (active); in experiment [4] it was 27.1% (inactive); in [5], 21% (inactive); in experiment [6], 28.2% (inactive). In addition, the growth is 34.2% (inactive) in experiment [7], 36.3% (inactive) in [8], 54.9% (inactive) in experiment [9] and 66.6% (inactive) in experiment [10].

Take `COc1ccc2[nH]c(O)c(N=NC(=O)c3ccc4nc(-c5ccc(Cl)cc5)[nH]c4c3)c2c1`: the growth is 105% (inactive) in [1]; 86.1% (inactive) in experiment [2]; 93.8% (inactive) in experiment [3]; 29.6% (inactive) in experiment [4]; -30.5% (active) in experiment [5]; 58.9% (inactive) in experiment [6]. Further, the growth in experiment [7] is 96.2% (inactive); in [8], 69.8% (inactive); in experiment [9] it was 24.6% (inactive); in experiment [10] it was 37.2% (inactive).

With `Cc1ccc(C(C)C)cc1Oc1cccc(-c2c(-c3ccc(C(F)(F)F)cc3)ncn2C2CCNCC2)n1`, the growth is -94.1% (active) in experiment [1]; -92.1% (active) in experiment [2]; -94.1% (active) in experiment [3]; -97.2% (active) in experiment [4]; -85.3% (active) in experiment [5]; -92% (active) in [6]. In addition, the growth was -98.6% (active) in experiment [7], -94.1% (active) in [8], -75.8% (active) in experiment [9] and -80.5% (active) in [10].

`Oc1ccc(Cl)c(Nc2ncnc3c2cnn3CC(Cl)c2ccc(Br)cc2)c1` (stereo not given): the growth is 37.9% (inactive) in experiment [1]; 57.2% (inactive) in [2]; 3.71% (active) in experiment [3]; 57.4% (inactive) in [4]; 53.5% (inactive) in experiment [5]; 44.5% (inactive) in experiment [6]. The growth is 48.8% (inactive) in experiment [7], 55.6% (inactive) in [8], 0.654% (active) in [9] and 78.4% (inactive) in experiment [10].

As for `Cc1ccc2nc(SCc3ccccc3F)n(-c3ccccc3)c(=O)c2c1`, the growth was 83.3% (inactive) in [1]; 78.7% (inactive) in experiment [2]; 156% (inactive) in [3]; 96.8% (inactive) in [4]; 99.4% (inactive) in experiment [5]; 77.9% (inactive) in experiment [6]. Further, the growth in [7] was 93.9% (inactive); in experiment [8], 74.3% (inactive); in [9] it was 84.9% (inactive); in experiment [10], 100% (inactive).

`COc1ccc2nc(NC(=O)c3ccc(N(C)C)cc3)sc2c1`: the growth in [1] was 59.4% (inactive); in [2], 100% (inactive); in [3], 101% (inactive); in experiment [4] it was 84.4% (inactive); in [5], 93.5% (inactive); in experiment [6] it was 71.3% (inactive). The growth was 55.7% (inactive) in experiment [7], 69.9% (inactive) in [8], 87% (inactive) in experiment [9] and 95% (inactive) in experiment [10].

For `O=C(CSc1nc2ccccc2c(=O)[nH]1)NNC(=O)c1ccccc1Cl`, the growth was 107% (inactive) in experiment [1]; 109% (inactive) in [2]; 72.6% (inactive) in [3]; 92.4% (inactive) in experiment [4]; 96.3% (inactive) in [5]; 123% (inactive) in experiment [6]. In addition, the growth in experiment [7] was 106% (inactive); in experiment [8] it was 110% (inactive); in experiment [9], 102% (inactive); in [10], 148% (inactive).

For the compound `CC1(C)CC(=O)C2=C(C1)OC(N)=C(c1nc3ccccc3[nH]1)C2c1ccc(Cl)cc1` (stereo not given), the growth in [1] is 39.8% (inactive) and 106% (inactive); in [2], 86.8% (inactive) and 115% (inactive); in experiment [3] it was 65.4% (inactive) and 124% (inactive); in experiment [4] it was 50% (inactive) and 99.9% (inactive); in experiment [5], 45.1% (inactive) and 112% (inactive); in [6], 35.6% (inactive) and 107% (inactive). In addition, the growth was -40.8% (active) and 104% (inactive) in [7]; -22.9% (active) and 94.3% (inactive) in experiment [8]; 42.9% (inactive) and 107% (inactive) in experiment [9]; 30.1% (inactive) and 109% (inactive) in [10].

For `NS(=O)(=O)c1ccc(N2N=C(c3ccc(NC(=O)Nc4ccccc4)cc3)CC2c2ccc(Br)cc2)cc1` (stereo not given), the growth in [1] is -89.1% (active); in experiment [2] it was -57% (active); in experiment [3] it was -43.1% (active); in [4], -98.2% (active); in [5], -86.2% (active); in experiment [6], -45.2% (active). For the same compound, the growth in experiment [7] is -99.8% (active); in experiment [8], -96.2% (active); in experiment [9] it was -100% (active); in [10] it was -98.1% (active).

For `O=C(N/N=C/c1ccc(-c2cccc([N+](=O)[O-])c2)s1)c1[nH]c2ccc(Br)cc2c1-c1ccccc1`, the growth is 84.9% (inactive) in experiment [1]; 109% (inactive) in experiment [2]; 86.8% (inactive) in experiment [3]; 56.1% (inactive) in experiment [4]; 73.4% (inactive) in experiment [5]; 85.7% (inactive) in experiment [6]. Moreover, the growth is 93.8% (inactive) in experiment [7], 70.5% (inactive) in [8], 85.8% (inactive) in [9] and 87.6% (inactive) in experiment [10].

For `C[C@@H]1[C@H]2C[C@@H](C[C@H]1NCc1nc3ccccc3n1C1CCCCCC1)C2(C)C`, the growth is 27.3% (inactive) in [1]; 51.4% (inactive) in experiment [2]; 82% (inactive) in [3]; 59.3% (inactive) in experiment [4]; 67.2% (inactive) in experiment [5]; 37.1% (inactive) in [6]. For the same compound, the growth in [7] is 4.99% (active); in experiment [8], 47.9% (inactive); in [9] it was 44% (inactive); in experiment [10] it was 77.5% (inactive).

As to `O=C(N/N=C/c1ccc(Br)o1)c1[nH]c2ccc(Br)cc2c1-c1ccccc1`, the growth in experiment [1] is -6.94% (active); in experiment [2], -46.2% (active); in [3], -18.3% (active); in experiment [4] it was 0.0073% (active); in experiment [5], -75.3% (active); in [6] it was 7.74% (active). The growth was -78.5% (active) in experiment [7], 5.43% (active) in experiment [8], -62.8% (active) in experiment [9] and -20.9% (active) in experiment [10].

As for `COc1ccc(/C=C/C(=O)c2ccc(S(=O)(=O)NCCNc3nc(N(C)C)nc(N4CCOCC4)n3)cc2)cc1`, the growth in experiment [1] is 59.3% (inactive); in experiment [2], 81.1% (inactive); in experiment [3] it was 61.8% (inactive); in experiment [4], 81.2% (inactive); in [5] it was 77.4% (inactive); in experiment [6], 77.4% (inactive). In addition, the growth in [7] is 94.6% (inactive); in experiment [8], 76.9% (inactive); in experiment [9] it was 79.7% (inactive); in [10] it was 95.1% (inactive).

The record behind these values is PubChem BioAssay (NCI).
